# From PubChem BioAssay
# Giardia FBPA inh: Giardia lamblia aldolase inhibition; A8B2U2; purified Giardia FBPA; Potency, µM (series often up to 59.6 µM), for the others: at the highest dose activity, negative = inhibition, most hits filed as inhibitors; hit rate 0.71% among 290,000; AID 2451; note: potency is the fitted concentration of half-maximal effect; nearly all actives have a fitted effect of over 55% in size
# Target sequence (A8B2U2 whole entry, looked up): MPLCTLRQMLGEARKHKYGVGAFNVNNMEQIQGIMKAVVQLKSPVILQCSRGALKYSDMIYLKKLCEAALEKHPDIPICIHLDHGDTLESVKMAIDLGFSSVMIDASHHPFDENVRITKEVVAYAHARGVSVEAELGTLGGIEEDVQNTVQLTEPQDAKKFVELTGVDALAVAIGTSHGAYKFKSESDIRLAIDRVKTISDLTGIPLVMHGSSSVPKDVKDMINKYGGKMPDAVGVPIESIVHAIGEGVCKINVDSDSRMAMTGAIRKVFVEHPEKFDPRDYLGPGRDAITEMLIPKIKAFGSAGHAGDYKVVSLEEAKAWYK
#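 40 nM FBPA preincubated 10 min at RT with compound (up to 57.5 uM final), then substrate plus GAPDH/TPI/NAD/arsenate coupling and diaphorase/resazurin added. Fluorescence read after 20 min at RT, 525/598 nm.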
# Sm TGR inh: S. mansoni TGR enzyme inhibition; Q962Y6; Potency, µM (doses to about 114 µM), inactives show at the top dose activity change, negative = inhibition, actives largely listed as inhibitors; AID 485364; purified TGR, DTNB reduction, TNB absorbance 405 nm; hit rate 3% among 360,000; note: potency is the fitted concentration of half-maximal effect; nearly all actives have a fitted effect of over 60% in size
#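 Kinetic colorimetric format: TGR-catalysed, NADPH-driven DTNB reduction monitored via TNB absorbance. Enzyme dispensed at 20 nM; compound exposure 15 min at room temperature before reaction start.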
# Pf growth 48h: inhibits P. falciparum growth in the first generation, 48 h; P. falciparum luciferase growth in erythrocytes, 48 h; Potency, µM (series often up to 28.7 µM), for inactives: at the top dose activity change, negative = inhibition, actives largely listed as inhibitors; hit rate 5.9% among 310,000; AID 504832; note: potency is the fitted concentration of half-maximal effect
#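 Here the parasites carry a stable luciferase gene and grow inside erythrocytes in Albumax-based RPMI medium with compound for one erythrocytic cycle. Activity is scored as loss of luminescent signal.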
# HCMV inh: blocks human cytomegalovirus replication. hit rate 4.5% among 410,000. activity change, negative = inhibition, % at 57.5 µM. HFF cells, HCMV-luciferase reporter, 72 h; stronger effect = lower value; in the data active = activity change below about -60%; inconclusive = no clear call, values can overlap the other calls; inactive = above about -39%
#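 Two compound doses tested in HFFs infected with HCMV-luciferase, MOI 1 PFU/cell, 72 h at 37C. Lysate luminescence read with OneGlo; data normalized against buffer-only and 10uM Salinomycin inhibitor controls.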
# Pf growth 96h: P. falciparum growth inhibition at 96 hour, primary screen for plastid delayed-death inhibitors; Potency, µM (doses to about 28.7 µM), inactives show at the top dose activity change, negative = inhibition, usual class: inhibitors; hit rate 6.9% among 320,000; P. falciparum luciferase reporter growth, 96 h; note: potency is the fitted concentration of half-maximal effect
#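 Infected RBCs, 2% Hct / 0.05% parasitemia final; luciferase-reporter P. falciparum; cpd 96 h, 37 C, 5% CO2; luciferase detection reagent; luminescence.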
# Active calls of the source: *; ? = inconclusive; · = not tested or not shown; + = active, no number; [ ] = dose if it differs, or a comment. Only some compounds are listed: those with a hit (about 14% of all), similar ones and a draw of the others. Unless noted, calls come from the whole dose curve; as a rule, active = well fitted curve in the direction sought with a large enough effect; inconclusive = small, poorly fitted or top-dose-only effect, or another doubt; inactive = no such curve, though single readings can be large; an effect the other way counts as inactive or inconclusive. % is set by controls: 0 for no effect and ±100 for the full control effect.
SMILES,Giardia FBPA inh,Sm TGR inh,Pf growth 48h,HCMV inh,Pf growth 96h
COc1ccc(-c2cc(C(=O)Nc3c(C)nn(Cc4ccc(C)cc4)c3C)no2)cc1OC,·,-1.7%,·,-26.8,·
O=C(/C=C/c1ccc2ccccc2n1)c1cc(Cl)ccc1O,-12.7%,25.1µM*,2.33µM*,14.3,?
COc1ccccc1N1CCN(CCCNC(=O)Nc2ccccc2)CC1,8.1%,3.0%,11.7µM*,11.9,?
CCOc1cc(C2CC(=O)c3c(ccc4ccccc34)N2)ccc1O (stereo not given),-0.1%,1.7%,0.6%,20.4,1.04µM*
CC1(C(O)(C#CC[N+]2(C)CCCCC2)c2ccccc2)CCCC1 (stereo not given),-0.5%,0.0%[57.1 µM],?,?,71.2%
Cc1ccc(-n2c(N)c(C(=O)N3CCN(C)CC3)sc2=S)cc1,9.98µM*,-1.2%,-15.1%,-28.1,?
CC(=O)c1ccc(-c2ccccc2C2=CC(=O)CC(C)(C)C2=O)cc1,·,·,·,-17.5,·
CC1CCN(C(=O)CCNS(=O)(=O)c2ccc3c(c2)oc(=O)n3C)CC1,·,0.8%,-8.1%,-12.7,?
N#Cc1ccc(CN2CCCC3(CCN(C(=O)c4cccc(F)c4)CC3)C2)cc1,-0.6%,·,·,·,·
COc1ccc(-c2oc(=O)n(C)c2-c2ccc(OC)cc2)cc1,-0.2%,0.1%,?,85.0,?
Cc1c(Cl)cccc1N=Cc1ccc([N+](=O)[O-])s1,-0.5%,39.8µM*,?,-107.8*,?
O=C(COC(=O)c1ccc(C(F)(F)F)cc1)Nc1cccc(S(=O)(=O)N2CCCCC2)c1,·,-17.3%,-26.1%,0.0,?
CC(C)CC(=O)NCC(C)NC(=O)CC(C)C (stereo not given),-8.2%,4.7%,12.8%,13.9,14.7µM*
Cc1ccc(/C=C(\C#N)C(=O)Nc2ccc(Br)cc2)o1,·,7.7%,·,15.9,·
CC(=O)NCCNc1ncnc2ccc(-c3ccccc3C#N)cc12,-1.8%,·,·,·,·
CC1CN(CC(=O)Nc2ccccc2Sc2ccccc2)CC(C)O1 (stereo not given),1.7%,-4.5%,13.3%,-24.3,?
O=C(Nc1ccccc1)N1CCCC2(CCN(S(=O)(=O)c3ccccc3)CC2)C1,-7.2%,·,·,·,·
CCN(CC)CCN(C(=O)c1ccc2c(c1)CCCC2)c1nc2ccc(OC)cc2s1,-19.3%,-20.1%,?,-2.2,?
Cn1c(=O)c2c(nc(CN3CCC(C(N)=O)CC3)n2Cc2c(F)cccc2Cl)n(C)c1=O,-8.4%,5.3%,?,13.6,10.4µM*
Cn1cc(/C=C/C(=O)N2CCCC(C(=O)c3cccc4ccccc34)C2)cn1 (stereo not given),0.4%,-1.3%,-11.1%,13.7,54.0%
NC(=O)C(=O)O,-2.8%,·,·,·,·
O=c1c2c3c(sc2n(CCN2CCCC2)c(=O)n1Cc1ccco1)CCCCC3,-6.3%,0.1%,?,-21.2,4.1%
Cc1cc(C)c2nc(SCC(=O)N3CC(=O)Nc4ccccc43)c(C#N)cc2c1,-26.9%,-2.2%,13.1µM*,-88.5*,?
CCc1c(C)nc(N)nc1N1N=C1SCC#N,-2.8%,-5.6%,·,20.7,-8.0%
COc1cc(Nc2ccc(S(N)(=O)=O)cc2)c([N+](=O)[O-])nc1[N+](=O)[O-],-5.8%,20µM*,2.3%,-19.1,1.6%
SMILES,Giardia FBPA inh,Sm TGR inh,Pf growth 48h,HCMV inh,Pf growth 96h
COc1ccc(N2CCN(C(=O)CSc3nnc4n3C(C)(C)Cc3ccccc3-4)CC2)cc1,-2.0%,1.8%,11.7µM*,-63.6*,?
O=c1oc2ccccc2n1CSC1=NCCS1,0.9%,-12.1%,?,-61.6*,6.1%
Cc1ccc2c(c1)C1CN(C)CCC1N2C(=O)CCCN1C(=O)c2cccc3cccc(c23)C1=O (stereo not given),21.6%,-6.6%,1.85µM*,-32.7,3.7µM*
CN(C(=O)CCc1nc(-c2ccccc2F)no1)c1ccc(Cl)cc1,·,-4.5%,·,-8.0,·
CCOC(=O)C1(C)CCCN(C(=O)c2cccnc2)C1 (stereo not given),·,·,·,-2.9,·
Cc1[nH]ccc2c1[nH]c1cc(=O)ccc12,0.8%,14.6%,13.1µM*,?,10.4µM*
COc1ccc(C(=O)NCCCN2CCN(CCCNC(=O)c3ccc(OC)c(OC)c3)CC2)cc1OC,·,-10.5%,15.4%,-16.6,-11.6%
CC(C)CN(CC(C)C)CC(O)COc1ccc([N+](=O)[O-])cc1 (stereo not given),6.4%,-11.7%,11.7µM*,29.7,-80.9%
COc1ccc(CN(CCC(c2ccc(F)cc2)C2CCOC(C)(C)C2)C(=O)c2ccco2)cc1 (stereo not given),-5.6%,-34.6%,9.28µM*,-4.4,?
Cc1c(N/C=C/C(=O)c2cccs2)c(=O)n(-c2ccccc2)n1C,-9.4%,44.7µM*,?,7.6,-17.3%
CC(CC1C(C#N)=C(N)OC2=C1C(=O)CCC2)c1ccccc1 (stereo not given),-17.4%,1.26µM*,-6.3%,-9.3,3.1%
COc1ccc(OC)c(/C=N/NC(=O)c2cc3c(OC)cc(OC)cc3[nH]2)c1,-12.1%,2.7%,?,34.8,?
CCC(COC)NCc1cn(-c2ccc(OC)cc2)nc1-c1cccc(F)c1 (stereo not given),2.2%,-2.8%,11.7µM*,?,?
COC(=O)C1=C(c2cccc(OCc3ccccc3)c2)C[C@@H]2CC[C@H]1N2C(=O)NCc1ccc(Cl)cc1,·,-0.5%,8.28µM*,-25.5,?
O=C1NC[C@H](CCCCN2CCN(CCC3CCCCC3)C(=O)C2=O)N(CC2CCCCC2)C1=O,·,·,·,-27.8,·
O=C(Nc1cc(S(=O)(=O)N2CCCCC2)ccc1Cl)c1ccc(F)cc1,·,-10.0%,?,-17.2,?
CCN(CC(=O)Nc1ccc(C(=O)Nc2ccc(OC)cc2)cc1)Cc1nc2ccccc2c(=O)[nH]1,-16.4%,15.9%,?,-0.5,?
CC(C)(C)N(Cc1ccccc1)C(=O)CN1C(=O)NC2(CCCCCC2)C1=O,·,1.0%,?,-61.3*,?
Cc1ccc(C(=O)CC(C(=O)O)n2cncn2)cc1 (stereo not given),-9.5%,-20.2%,4.9%,-1.6,99.2%
Cc1ccc(NC(=O)C2CCCN(S(=O)(=O)c3c(C)noc3/C=C/N(C)C)C2)c(C)c1 (stereo not given),·,-7.4%,?,14.1,9.28µM*
CC[C@H](C)[C@H](NC(=O)[C@H](C)NC(=O)[C@H](CC(=O)O)NC(=O)[C@H](CO)NC(=O)[C@@H](N)Cc1cnc[nH]1)C(=O)N[C@@H](Cc1ccccc1)C(=O)N[C@H](C(=O)N[C@@H](CCC(N)=O)C(=O)N[C@@H](CCC(N)=O)C(=O)N[C@@H](Cc1ccc(O)cc1)C(=O)N[C@@H](CO)C(=O)N[C@@H](CCCCN)C(=O)N[C@@H](CC(C)C)C(=O)N[C@@H](CC(C)C)C(=O)N[C@@H](C)C(=O)N[C@@H](CCCCN)C(=O)N[C@@H](CC(C)C)C(=O)N[C@@H](C)C(=O)N[C@@H](CC(C)C)C(=O)N[C@@H](CCC(N)=O)C(=O)N[C@@H](CCCCN)C(=O)N[C@@H](Cc1ccc(O)cc1)C(=O)N[C@@H](CC(C)C)C(=O)N[C@@H](C)C(=O)N[C@@H](CO)C(=O)N[C@H](C(=O)N[C@@H](CC(C)C)C(=O)NCC(=O)N[C@@H](CO)C(=O)N[C@@H](CCCNC(=N)N)C(=O)N[C@H](C(=O)N[C@@H](CO)C(=O)N1CCC[C@H]1C(=O)N1CCC[C@H]1C(=O)N1CCC[C@H]1C(N)=O)[C@@H](C)O)[C@@H](C)CC)[C@@H](C)O,0.5%,·,·,·,·
COC(=O)C(CC(=O)c1ccc(Br)cc1)n1nc(C)cc1C (stereo not given),1.5%,3.55µM*,-14.6%,15.4,0.9%
CCN(CC)CCN(C(=O)c1ccc2c(c1)CCCC2)c1nc2ccc(C)cc2s1,-26.4%,0.0%,13.1µM*,10.5,?
